D1 potentiator: human D1 dopamine receptor positive modulation; potentiation, % at 10 µM; actives 0.036% (n = 360,000); P21728; AID 504651; HEK293 TREx D1 cells, calcium flux, dopamine EC20 potentiation; in the data active = potentiation above about 30%; also: 0% is about no effect
Target sequence (P21728 whole entry, looked up): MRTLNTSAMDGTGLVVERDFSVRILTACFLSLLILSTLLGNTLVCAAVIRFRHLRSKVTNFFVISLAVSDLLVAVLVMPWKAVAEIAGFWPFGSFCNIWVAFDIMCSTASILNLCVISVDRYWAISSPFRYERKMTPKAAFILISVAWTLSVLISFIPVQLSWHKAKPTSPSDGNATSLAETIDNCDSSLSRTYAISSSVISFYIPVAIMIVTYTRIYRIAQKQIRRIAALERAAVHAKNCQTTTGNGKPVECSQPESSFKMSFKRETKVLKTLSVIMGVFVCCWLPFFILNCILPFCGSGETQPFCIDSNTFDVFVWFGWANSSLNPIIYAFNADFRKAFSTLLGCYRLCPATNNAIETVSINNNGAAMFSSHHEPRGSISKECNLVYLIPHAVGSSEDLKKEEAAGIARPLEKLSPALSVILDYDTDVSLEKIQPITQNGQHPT
D1 antag: human D1 dopamine receptor antagonism | P21728 | AID 504652 | activity change, negative = inhibition, % at 10 µM | HEK293 TREx D1 cells, calcium flux, dopamine EC80; hits give low values | actives 3.2% (n = 360,000); in the data active = activity change below about -30%; also: % is scaled to controls: 0 for no effect and ±100 for the full control effect
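Inducible Hek293 Trex D1 cells (tetracycline, overnight, 30 C). Calcium dye 30–90 min RT. Antagonist mode: EC80 dopamine added after 180 s compound read.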
D1 agonist: human D1 receptor agonism. HEK293 T-REx D1 cells, calcium flux, agonist mode. activation, % at 2 µM. actives 1% (n = 360,000). P21728. AID 504660; in the data active = activation above about 30%; also: 0% is about no effect
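Tetracycline-induced HEK293 TREx D1 cells, force-coupled to calcium signalling, were dye-loaded with a no-wash calcium kit. Compound was pin-added after a 10 s baseline. Fluorescence was read kinetically at 1 cycle/s for 180 s, with calcium rises flagged as agonism.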
D3 ag: D3 dopamine receptor (human) agonism. D3R DiscoveRx beta-arrestin cells, luminescence, 90 min. AID 652048. actives 0.58% (n = 410,000). max activation, %; in the data active = max activation above about 30%; also: 0% is about no effect
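Cells at 1500/well, incubated overnight, then treated with pinned compounds (dopamine as control) for 90 min at 37 degrees C. DiscoveRx reagent added for 30 - 60 minutes at room temperature; luminescence read.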
D3 antag: blocks the human D3 dopamine receptor. D3R cells, DiscoveRx beta-arrestin luminescence, antagonist mode; hits give low values. max response, negative = inhibition, %. actives 2.5% (n = 360,000); in the data active = max response below about -50%; inconclusive = no clear call, values can overlap the other calls; also: % is scaled to controls: 0 for no effect and ±100 for the full control effect
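Cells plated overnight at 1500 cells/well, then exposed to library compounds with dopamine controls for 90 minutes at 37 degrees C. DiscoveRx reagent added for 30–60 minutes at room temperature; luminescence read, quantitative HTS format.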
Starred values were filed as active, the others as inactive; ? = inconclusive; . = not tested or not shown; ! = repeats disagree. A selection: hits, their analogues and other compounds. The true share with any hit is near 6%.

SMILES | D1 potentiator | D1 antag | D1 agonist | D3 ag | D3 antag
COc1cc(/C=C/C(=O)CC(=O)/C=C/c2ccc(O)c(OC)c2)ccc1O | -2 | -59* | 334* | -12 | -3
CCOC(=O)C1=C(CN2CCN(c3ccccc3)CC2)NC(=O)NC1c1ccc(C)cc1 (centres undefined) | 3 | 9 | 3 | -10 | .
Cc1ccc(Cl)c(OCCCN(C)Cc2ccccc2)c1 | -3 | -55* | 7 | -22 | ?
CC(C(=O)NCc1ccccc1F)n1ccc2cc(S(=O)(=O)N3CCCC3)ccc21 (centres undefined) | -3 | 3 | 6 | 4 | .
CCC(=O)N1CCc2cc(CNC(=O)Cc3ccc(F)cc3)ccc21 | 0 | 3 | 0 | -2 | .
COc1ccc(Nc2oc(COc3ccc(C)cc3)nc2C#N)cc1 | -4 | -2 | 1 | 5 | 1
C[C@H](CN1CCCC1)C(=O)c1ccc(C(F)(F)F)cc1 | . | . | . | -4 | .
CCc1cccc(NC(=O)c2ccc(CNS(=O)(=O)c3ccc4c(c3)C(C)(C)C(=O)N4C)cc2)c1 | 0 | -5 | 2 | 13 | .
CCOc1ccccc1NS(=O)(=O)c1c(C)nc2sccn2c1=O | -5 | -12 | 1 | 3 | .
CN(CCCC(=O)O)c1ccc(N=Nc2ccc([N+](=O)[O-])cc2)cc1 | . | . | . | -18 | -87*
CCOC(=O)c1ccccc1NS(=O)(=O)c1c(-c2ccc(C)cc2)csc1C(=O)OC | -2 | -6 | 10 | -6 | .
CCc1ccc(CN2CCC(n3nccc3NC(=O)c3cccc(F)c3)CC2)cc1 | 15 | 0 | 6 | -5 | 14
COc1ccccc1CNC(=O)c1ccc(N2Cc3cccc(OC)c3Oc3ncccc32)s1 | -6 | -9 | 2 | 2 | .
O=C(C[n+]1ccc(C(=O)c2ccccc2)cc1)Nc1cccc([N+](=O)[O-])c1 | . | . | . | -13 | -95*
COc1cccc(NC(=S)N(CCCN2CCC(C)CC2)Cc2cccs2)c1 | 0 | -7 | 4 | -41 | -84*
C/C(=C\C(=O)c1ccccc1)Nc1ccc(Cl)c(Br)c1 | . | . | . | 4 | -55*
COc1cc(NC(=O)CCc2nc3cccnc3n2Cc2cccs2)cc(OC)c1OC | -2 | -9 | 1 | -4 | .
Cc1ccccc1-c1noc(C(C)NC(=O)c2ccco2)n1 (centres undefined) | 0 | -40*! | 3 | 4 | 6
CCNc1ccc(Br)cc(C(=O)/C=C/c2c(Cl)cccc2Cl)c1=O | -7 | -10 | 2 | -4 | -66*
CCCc1nnc(SCC(=O)N2CCCC(C)C2)n1CCOC (centres undefined) | 0 | -3 | 4 | -7 | -58*
Cn1c(=O)n(Cc2ccccc2Cl)c(=O)c2c1nc1n2CCN1c1ccccc1 | -1 | 1 | 0 | 3 | .
COc1ccc2[nH]c(C(=O)N3CCNCC3)cc2c1OC | -4 | -41* | 2 | -5 | 2
OC[C@@H]1[C@@H](c2ccc(F)cc2)C(c2ccccc2)=NN1c1ccccc1 | . | . | . | 17 | 2
Cc1ccc(NC(=O)Nc2nnc(N(C)Cc3ccccc3)s2)c(C)c1 | 0 | -41* | 4 | -19 | .
O=S(=O)(c1ccc(S(=O)(=O)N2CCCC2)cc1)N1CCCCCC1 | -4 | -39* | 3 | 0 | 8
SMILES | D1 potentiator | D1 antag | D1 agonist | D3 ag | D3 antag
CCC(=O)c1c[nH]c(C(=O)N2CCOCC2)c1 | -7 | -37* | 0 | 8 | -14
CN(Cc1nc(Cc2ccccc2F)no1)Cc1cccc2ncccc12 | -6 | -40* | 13 | 0 | 20
O=C(Cn1ncc(N2CCOCC2)c(Cl)c1=O)c1ccc(Cl)cc1 | 0 | . | -1 | -6 | -6
CCOC(=O)CN(C(=O)CSc1nnc(CNc2ccc(F)cc2)n1C)c1ccccc1 | -1 | 9 | 0 | -6 | -24
O=C(O)c1cccc(CSc2nc(-c3ccc(Cl)cc3)cc(C(F)(F)F)n2)c1 | 0 | -37* | 9 | 1 | ?
CNc1nc(Sc2cccc(C(F)(F)F)c2)cc(C(F)(F)F)n1 | -6 | 17 | 1 | 1 | 0
Cn1c(=O)n(C/C=C/c2ccccc2)c(=O)c2c1nc1n2CCN1c1ccccc1 | 8 | -12 | 4 | 7 | .
CC(CN1CCCCC1)OC(=O)c1ccc(Cl)cc1Cl (centres undefined) | 1 | 6 | -1 | -16 | ?
CCCCCCn1c(CN2CCN(Cc3ccccc3)CC2)nc2c1c(=O)n(C)c(=O)n2C | 0 | 16 | -1 | -1 | -52*
Cc1cc(C)cc(NC(=S)N2CCN(C(=O)c3ccco3)CC2)c1 | 15 | -39* | 0 | 1 | -5
Cc1cccc(NC(=O)Cn2c(=O)n(CCc3ccccc3)c(=O)c3sc4ccccc4c32)c1 | 0 | -2 | -2 | 11 | .
Cc1ccccc1Cn1nc(C)c(NC(=O)c2nc3n(n2)C(C(F)F)CC(C)N3)c1C (centres undefined) | -4 | 6 | 0 | 1 | 11
COc1ccc(-n2c(=O)c3c(c4cc(OC)ccc4n3C)n(CCC(C)C)c2=O)cc1 | 3 | -5 | 0 | -10 | .
CCOC(=O)C(=Cc1ccc(-n2ccnc2)cc1)C(=O)OCC | -3 | -11 | 5 | -2 | -56*
O=C(Cn1c(=O)nc(-c2ccccc2)c2cc(Cl)ccc21)N1CCN(c2ccc(F)cc2)CC1 | 2 | -8 | -1 | 6 | .
CN1CCC(N(C)S(=O)(=O)c2ccc(NC(=O)COc3ccc([N+](=O)[O-])cc3)cc2)CC1 | -8 | -4 | 34* | -14 | 8
Cc1c2cnn(-c3ccccc3)c(=O)c2c(C)n1CC(=O)Nc1ccccc1Br | -1 | 26 | 0 | 1 | .
Cc1cccc(C)c1NC(=O)C(=O)NCC(c1ccc2c(c1)OCO2)N1CCOCC1 (centres undefined) | -4 | -8 | 0 | 3 | .
COc1ccc(CC2(CO)CCN(Cc3cc4ccccc4o3)CC2)cc1 | 2 | 2 | 18 | 25 | -56*
CCOC(=O)C1(CCc2ccccc2)CCN(C(=O)CN2C(=O)CSC2=O)CC1 | 2 | -13 | 48* | 5 | 10

Assay outcomes deposited in PubChem by National Center for Advancing Translational Sciences (NCATS).
